Bioassay records from PubChem.
Pf Dd2 growth – inhibitors of Plasmodium falciparum Dd2 growth. P. falciparum Dd2 growth, SYBR Green, 72 h. AID 1347417. actives 4.3% (n = 120,000). Potency, µM (highest dose often 28.9 µM), inactives show at the highest dose activity, negative = inhibition, most hits filed as inhibitors; active = well fitted inhibition curve with a large enough effect;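 note: plate controls were DMSO vehicle for no effect and reference drug for full effect; nearly all actives have a fitted effect of over 65% in size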
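Readout: SYBR Green fluorescence, 485 nm excitation, 535 nm emission, after ~16 h lysis at 37C. Before that, Dd2-infected red cells (2.5% hematocrit) grew 72 h with compound, 29 uM top final concentration.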
* = called active by the depositor; i = inactive; [ ] = another dose, or the depositor's remark. This excerpt belongs to a sample that is enriched for hits. Potency is the fitted concentration of half-maximal effect.

SMILES | Pf Dd2 growth
CCCNC(=O)N1CCC(c2nc(CCOCC3CCOCC3)no2)C1 (configuration not stated) | 3%
O=C(c1ccc(F)cc1)N1CCC2(CC1)C(=O)NCN2Cc1ccc(Cl)cc1 | -10%
CN(C)C(=O)N1CCN(c2cccc(C=O)c2)C(=O)C1 | 46%[44.1 µM]
COc1cc(NC(=O)c2nn(C)c3c2CS(=O)(=O)c2ccccc2-3)cc(OC)c1 | -21%
Cc1ccc(-c2nnc(SCCOc3ccccc3)o2)cc1 | 6%
CN(Cc1ccc(-c2ccccc2)cc1)Cc1cccnc1 | 4µM*
Cc1cc(=O)n(CC(=O)Nc2ccc(Cl)cc2)c(N2CCC(C)CC2)n1 | 11µM*
O=C(Nc1ccccc1Br)c1cc(S(=O)(=O)NC2CCCCC2)ccc1F | i
CCN(CC)c1ccc(-n2nc3cc(C)c(NC(=O)c4ccccc4F)cc3n2)cc1 | 1.4µM*
CN1C(=O)CO[C@H]2CN(Cc3c[nH]c4ccccc34)C[C@H]21 | i
COc1ccc(-c2onc(C)c2C(=O)NCc2c(OC)cc(OC)cc2OC)cc1 | i
CCN1C(=O)C(CC(=O)NCc2ccco2)Sc2ncccc21 (configuration not stated) | -14%
COc1ccc(CN2C[C@H]3CN(Cc4cnn(C)c4)CCN3C2=O)cc1 | 3%[44.1 µM]
CCCCNc1nc2c(S(=O)(=O)c3ccc(Cl)cc3)nnn2c2ccsc12 | -19%
Cc1nnc([C@@H]2CC(F)(F)CN2C(=O)COc2ccc(F)cc2)o1 | 20%
O=C1CCN(C(=O)CCCc2c[nH]c3ccccc23)CCCOCCN1 | -21%
Cc1cc(C(=O)N2CCCn3ccnc3C2c2ccccc2)n(C)n1 (configuration not stated) | 21%
Cc1cc(CN2CCOc3c(O)cc(-c4ccccc4C)cc3C2)on1 | -27%
Cc1cccc(C)c1Oc1ncccc1CNC(=O)CC1CCC(=O)N1 (configuration not stated) | -2%
Cc1ncccc1C(=O)N1CCCn2ccnc2C1c1ccccc1 (configuration not stated) | -22%
CC(=O)N1CCOc2cc(S(=O)(=O)Nc3cc(C(F)(F)F)ccc3Cl)c(C)cc21 | 26%
COCC1CN(C(C)=O)CC12CCN(Cc1ccc(F)cc1Cl)CC2 (configuration not stated) | -18%
CC1=C(C(=O)Nc2ccc(C)cc2C)C(c2ccc[nH]2)n2ncnc2N1 (configuration not stated) | 29%
COc1cccc(CN2CCc3c(cc(C(=O)NCc4ccccn4)n3C)C2)c1 | 0.89µM*
CC(C(=O)O)C1CCOCC1 (configuration not stated) | 22%
SMILES | Pf Dd2 growth
O=C(O)C[C@@H]1CCN(C(=O)C2CCCC2)C[C@@H]1CCN1CCN(c2cccc(C(F)(F)F)c2)CC1 | -23%
O=C(Nc1cc(Cl)cc(Cl)c1)N1CCCC1c1nncn1C1CCCC1 (configuration not stated) | 11µM*
O=C1NCCCCCN(C(=O)NCc2ccc(F)cc2)[C@H]2CCC[C@@H]12 | 24%
C[C@]1(CO)[C@H]2Cc3sc(NC(=O)c4ccc(F)cc4)nc3[C@@H](CC(=O)NC3CCCCC3)[C@]2(C)CC[C@H]1O | -10%
Cn1c(C(=O)N2CCC(C(=O)NCCc3ccc(S(N)(=O)=O)cc3)CC2)cc2sccc21 | 1%
CCOC(=O)C1CCN(C(=O)c2ccc3c(c2)sc2nc(-c4ccc(OC)cc4)cn23)CC1 | i
CC1=C(C(=O)Nc2ccc(C)cc2C)C(c2cc(Br)ccc2F)n2ncc(C(=O)Nc3ccc(C)cc3)c2N1 (configuration not stated) | 0.89µM*
Cc1nn2c(c1-c1ccccc1C(C)C)N(Cc1ccc(C(=O)O)cc1)CCC2 | -10%[44.1 µM]
Cc1ccc(-c2cc(O)c3c(c2)CNCCO3)cc1 | i
Cc1ccc(C)c(-n2nc(-c3c(C)nc4scc(CC(=O)NC5CCCCC5)n4c3=O)cc2C)c1 | -25%
CC(C)N1C(=O)CO[C@H]2CN(C(=O)c3cccnc3)C[C@H]21 | -8%[44.1 µM]
Cc1cncc(C(=O)N[C@@H]2CN(Cc3ccccc3)C[C@H]2CN(C)C)c1 | -9%
CN1CCC(N2CCC(O)(c3csc(CN4CCc5ccccc5C4)n3)CC2)CC1 | i
O=C(Cc1ccc(Cl)cc1)Nc1cccc(-c2nnc3n2CCCC3)c1 | i
COC(=O)N1CCC2(C1)C(=NC1CCCCC1)NC(=O)N2c1cccc(OC)c1 (configuration not stated) | 5%
Cc1cc(C)n(CCc2nc3c4ccccc4nc(SCc4ccc(F)cc4)n3n2)n1 | -8%
O=C(NCc1ccncc1)C1CN(C(=O)COc2ccccc2)CC12CCOCC2 (configuration not stated) | -12%
Cc1noc(C)c1S(=O)(=O)N1CCC[C@H]1C(=O)N1CCCCCCNC(=O)CC1 | -8%
CN1CC2(CCN(C(=O)NCc3ccco3)CC2)CC(c2ccccc2)C1=O (configuration not stated) | 1%
O=C1Nc2ccccc2CC12CCCN2Cc1cccnc1 (configuration not stated) | -9%[44.1 µM]
COc1ccc(Cl)cc1C(=O)NC1CCN(c2cc(-c3ccccc3)[nH]n2)C1 (configuration not stated) | i
CO[C@@H]1C[C@H]2C(=O)Nc3ccc(-c4cccc(C(F)(F)F)c4)cc3C(=O)N2C1 | -16%[44.1 µM]
O=C1Nc2ccccc2CC12CCCN(CC1CCCCC1)C2 (configuration not stated) | -21%
N#Cc1ccc(S(=O)(=O)N2CC(C(=O)NC3CCCCC3)C3(CCOCC3)C2)cc1 (configuration not stated) | -16%
CO[C@@H]1CCOC[C@H]1NC(=O)c1ccccc1OC(F)(F)C(F)F | 18%
SMILES | Pf Dd2 growth
COc1cccc(NC(=O)[C@@H]2C[C@H](c3ccc(F)cc3)N(Cc3csc(C)n3)C2)c1 | -4%[44.1 µM]
O=C1NC(=NC2CCCC2)C2(CCCN(Cc3ccccc3)C2)N1c1cccnc1 (configuration not stated) | -13%
O=C1CCN(S(=O)(=O)c2ccccc2)CCCN(C(=O)C2(c3ccccc3)CC2)CCN1 | 0.79µM*
CCc1ccc(OCC(=O)NCC(c2ccc(Cl)cc2)N2CCOCC2)cc1 (configuration not stated) | 11µM*
COc1ccc(N2CC3CCC(C2)N3Cc2cccc(-c3cccnc3)c2)cc1 | 11µM*
CC1(C(=O)NCc2cccc(Cl)c2)CCc2cnc(N3CCOCC3)nc21 (configuration not stated) | -24%[44.1 µM]
Cc1ccncc1C(=O)N1CCC2(CC1)c1[nH]c3ccccc3c1CCN2C | i
COc1ccc(OCC(=O)Nc2ccc(Cl)c(-c3nc4ncccc4o3)c2)cc1 | 7.9µM*
CCOC(=O)c1cnc2c(ccc3ccccc32)c1Nc1ccc(OC)c(OC)c1 | 3.5µM*
Cc1cccc(CSc2nc3cccnc3n2Cc2ccc(C(=O)NCc3ccco3)cc2)c1 | -14%
COc1cccc(NC(=O)Cn2c(=O)n(-c3ccc(Cl)cc3)c(=O)c3sc4ccccc4c32)c1 | 11µM*
COc1ccccc1CNC(=O)c1cc2n(n1)CC(c1ccc(Cl)cc1)OC2 (configuration not stated) | i
COc1ccc(C(=O)NC2CCN(c3cn[nH]c(=O)c3)CC2)cn1 | 8%
Cc1ccccc1Nc1nn2c(=O)c3ccc(C(=O)N4CCCC(C)C4)cc3nc2s1 (configuration not stated) | i
Cc1noc(C)c1Cn1cc2c3c(cccc31)[C@H](CC(C)C)N[C@H](C(=O)NCc1ccco1)C2 | -23%
O=C(NCc1nnc2n1C(C(=O)N1CCN(c3ncccn3)CC1)CC2)c1cccnc1 (configuration not stated) | 17%
CCOC(=O)C1CCCN(C(=O)c2cc3c(Cl)nc4ccccc4c3s2)C1 (configuration not stated) | -16%
N#Cc1cccc(C(=O)N2CCC3(CC2)CN(C2CCC2)CC3CO)c1 (configuration not stated) | -10%
O=C(NC1CCCCC1)N1Cc2[nH]cnc2C[C@H]1c1nc(-c2ccncc2)no1 | 13µM*
Cc1ccc(-n2cc(CN(C)C(C)C(=O)N(C)C)c(-c3cccc(C)c3)n2)cc1 (configuration not stated) | 4µM*
